According to the supplement of paper PMC3334620:
Over roughly 33,000 sequences, “E-score (-0.5 to 0.5)” has its median near -0.0059; the highest 2% begin near 0.26. The full list was thinned out, with the highest values kept by preference.

target: T1, Cin5 (UniProt P40917); test: PBM E-score (8-mer binding enrichment) (E-score (-0.5 to 0.5)); higher = stronger / more preferred TF binding; details: protein concentration: 100 nM; construct: GST-full length
T1 sequence: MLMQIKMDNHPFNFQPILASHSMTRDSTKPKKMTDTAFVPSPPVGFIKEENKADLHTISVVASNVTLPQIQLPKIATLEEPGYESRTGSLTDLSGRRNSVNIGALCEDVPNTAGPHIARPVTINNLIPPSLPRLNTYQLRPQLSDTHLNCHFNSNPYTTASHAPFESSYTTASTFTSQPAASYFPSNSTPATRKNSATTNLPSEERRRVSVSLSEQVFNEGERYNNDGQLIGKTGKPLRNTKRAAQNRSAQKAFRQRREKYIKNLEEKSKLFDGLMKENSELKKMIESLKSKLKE
How it was run: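 The E-score, a modified Wilcoxon-Mann-Whitney statistic, was computed by the Universal PBM Analysis Suite for every ungapped eight-base word pooled with its reverse complement. Scans behind it were normalised with masliner after bound GST-tagged yeast transcription factors were detected with fluorescent anti-GST. The proteins, at about 100-200 nM, had been applied to universal all-10-mer Agilent arrays made double-stranded by primer extension.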

Row | Sequence | PBM E-score
1 | ACCTTACA | -0.0412
2 | GCGACCGA | 0.0144
3 | ATAACCAA | 0.258
4 | ACGGTGGA | -0.285
5 | ATGGTAGG | -0.0925
6 | CAACGGAA | 0.103
7 | CTTATTCC | 0.117
8 | GCGTCCAC | -0.283
9 | GACTAGAC | -0.179
10 | CTCACGCA | 0.274
11 | GCGTTAAC | 0.00491
12 | TATATTAA | 0.287
13 | CATCCACG | 0.0707
14 | ATATCGAC | 0.249
15 | CAACTCTG | -0.112
16 | TAACCGGA | 0.106
17 | AACATTAT | 0.261
18 | TCTTCCCA | -0.177
19 | CCTGCAAG | -0.215
20 | ACTGTCGG | -0.186
21 | TATAGCAA | 0.134
22 | CTACACAG | -0.0209
23 | GAGTCGAC | 0.063
24 | TCTAATAA | 0.0206
25 | ATTATGAA | 0.258

Row | Sequence | PBM E-score
26 | TAATGATA | 0.298
27 | AGATATAG | 0.149
28 | AGATTATG | 0.248
29 | AGCTTCCT | 0.00798
30 | AGCGATTA | 0.127
31 | CTTCCAAA | 0.0243
32 | CTAGCTTA | 0.256
33 | AAGACTCG | -0.0863
34 | TCACGTAA | 0.322
35 | GATGTCAA | 0.0458
36 | CCGAATTA | 0.0794
37 | GGAAGATA | 0.13
38 | AAAATATC | 0.189
39 | CTTACATA | 0.358
40 | GGCTGAGA | -0.0327
41 | CGAATGAA | 0.0154
42 | GAACAGAC | 0.0587
43 | ATTGGGGA | 0.00734
44 | ATTTCCCC | 0.0813
45 | ACTCTGGG | -0.0166
46 | CTTAATAA | 0.267
47 | ACTTTTAG | -0.0275
48 | ACATAACA | 0.286
49 | AAAATCGC | 0.0818
50 | ATGATAAC | 0.262

Row | Sequence | PBM E-score
51 | CCCCTCTC | -0.318
52 | CAAACTCG | 0.0562
53 | GTTATATA | 0.271
54 | GTTACCTA | 0.131
55 | CTTAGTAC | 0.0461
56 | ACTATTAA | 0.162
57 | CATAAATG | -0.125
58 | AACCAAAA | 0.204
59 | ATACATAT | 0.318
60 | GTATCCAC | -0.00124
61 | GGCAAAAA | 0.202
62 | ATTAGTAG | 0.0962
63 | CAATAGGC | -0.0915
64 | GCATATTA | 0.246
65 | CACTGTTC | -0.108
66 | CAACCGCC | -0.126
67 | CGTTTCTA | -0.00786
68 | AATATTCC | 0.289
69 | ATCCGGAT | 0.259
70 | ACCTATAA | -0.0275
71 | CAATGATA | 0.182
72 | ATATGCGG | 0.148
73 | ATTTGTAA | 0.326
74 | ATGAATAA | 0.142
75 | AGATATGC | 0.0698

Row | Sequence | PBM E-score
76 | CAATGGTG | -0.161
77 | ACCAGATC | -0.0659
78 | ATGCACTA | -0.0624
79 | AATGTCAA | 0.176
80 | TATATAAA | 0.283
81 | CCCTCAGG | -0.164
82 | ATTTCTCG | 0.313
83 | CTGACTTA | 0.298
84 | ATTGGGTC | 0.13
85 | ATACGAAT | 0.0148
86 | CAATCCCA | -0.0745
87 | CTCTATTA | 0.0158
88 | CTTAACAC | 0.152
89 | AGCTGAAG | 0.0392
90 | TAATGAAA | 0.203
91 | AAACCATT | 0.045
92 | ATGATTAG | 0.223
93 | TAATGGTA | -0.00375
94 | TATAGTAA | 0.324
95 | ACATAAAT | 0.28
96 | GAATTCCA | 0.173
97 | ATCACAGA | -0.0171
98 | ATAATAAG | 0.225
99 | AACATTAC | 0.148
100 | GGACCTAA | -0.0416

Row | Sequence | PBM E-score
101 | GATATGTA | 0.189
102 | TCCGCTAA | -0.0291
103 | AATCGTCG | 0.14
104 | GTCATATA | 0.168
105 | ATAAGAAA | 0.156
106 | ATGGAATC | 0.242
107 | GTGAGATA | 0.164
108 | ATGCTACA | -0.0162
109 | CCATATTA | 0.169
110 | CAGATCGG | -0.0356
111 | CAACATAG | 0.0889
112 | CAGGGACA | -0.0907
113 | ATGATATA | 0.166
114 | AAAGTGAT | -0.00439
115 | ACTGATAC | -0.00272
116 | AATAGTAG | 0.144
117 | CCTTCCAG | -0.127
118 | AGGGCCAC | -0.194
119 | CCCCGACG | -0.00202
120 | ATGTTGTA | 0.263
121 | ATAATACA | 0.35
122 | ATTTGGTA | 0.252
123 | CAATATCA | 0.108
124 | CACGGGTA | -0.0916
125 | CCAGCAAG | -0.182

Row | Sequence | PBM E-score
126 | CGAAAGAC | 1e-05
127 | AACCCTGA | 0.131
128 | ACGCAATA | 0.209
129 | CTATGATA | 0.116
130 | ATAACATA | 0.26
131 | AGATGATA | 0.212
132 | GAATAATC | 0.221
133 | TAAGGCAA | 0.0779
134 | ACATCATG | 0.0711
135 | ATAAGCGC | 0.188
136 | CTGTATTA | 0.133
137 | AAAAACCA | 0.0166
138 | CCTCGCAC | -0.0617
139 | AGGATATA | 0.152
140 | GTTATGTA | 0.276
141 | GAATTATA | 0.101
142 | CCTTACTA | 0.0454
143 | AAGTTGTG | 0.265
144 | CCGACCGG | -0.211
145 | AATGCTGA | 0.118
146 | AACCCATT | 0.114
147 | CTTATTTA | 0.164
148 | AAGTAGAG | -0.126
149 | ATACGTAA | 0.386
150 | ACATATTG | 0.0935

Row | Sequence | PBM E-score
151 | CAGACGAC | -0.168
152 | TCACCTAA | 0.142
153 | GTTAGTTA | 0.225
154 | ATAATCGC | 0.187
155 | GACCAGTC | -0.195
156 | AGCTTATA | 0.191
157 | ATAAATTC | 0.0845
158 | GTGTGATA | 0.2
159 | ATATTATA | 0.265
160 | CCATAAGA | 0.118
161 | AAGCAGAA | 0.261
162 | TTAGTAAA | 0.269
163 | AATGCATA | 0.116
164 | ACCCGATA | -0.0171
165 | ACATCATA | 0.258
166 | TCGCAAAA | 0.156
167 | CTGCTTTC | 0.058
168 | CACGGGAC | -0.118
169 | AGAGATCT | -0.171
170 | CCTAGGGC | -0.254
171 | GCACTGCA | -0.0484
172 | GAAAGATA | 0.31
173 | GATGCAAC | -0.0342
174 | ATATAAAT | 0.28
175 | AATAAATT | 0.19

Row | Sequence | PBM E-score
176 | CGGTACTC | -0.161
177 | CAGCATGC | -0.0241
178 | ATTAACTG | 0.237
179 | AATCGCTA | -0.0414
180 | CCTTGTTA | -0.0571
181 | CAAAAGTC | -0.0102
182 | AATACTGG | 0.129
183 | GGACTAAC | -0.232
184 | AACGCCAA | -0.0074
185 | GATATTAA | 0.282
186 | GCGAATTA | 0.266
187 | CGGTGGTC | -0.098
188 | GCAATACA | 0.274
189 | GCAGATAA | 0.0212
190 | CGACGTAC | -0.00505
191 | ATGCTTCG | -0.0239
192 | AAGGTCGA | 0.146
193 | ATTAAATA | 0.274
194 | GATTGGAA | -0.0265
195 | CCGGGGCC | -0.242
196 | ATATGAAC | 0.132
197 | ATTAATAC | 0.27
198 | CCCTGTTC | -0.265
199 | AAGGCACC | -0.0903
200 | GATGAGTA | 0.152

Row | Sequence | PBM E-score
201 | ACTATATC | 0.214
202 | TCATTAAA | 0.353
203 | AGACATAT | 0.0819
204 | TCTGGGCA | -0.124
205 | CCGCGCGC | 0.0301
206 | ATATTGAT | 0.249
207 | CGTGGAAA | 0.28
208 | CGCGATTC | 0.124
209 | CTTATGCA | 0.106
210 | CCATTACA | 0.223
211 | ACGAAGAA | 0.284
212 | GGTATCAC | 0.0115
213 | AGATATGG | 0.26
214 | CATCCCGA | 0.0504
215 | ATTTGATC | 0.0618
216 | GGTTGCTA | -0.0578
217 | AACATAAT | 0.346
218 | AAGCAGAT | 0.128
219 | CTCGAGAA | -0.0673
